We go through 1 molecule from PubChem BioAssay (NCATS).

Results filed as inconclusive are left out. Activity calls are given as the source filed them. Calls follow the shape of the dose curve; as a rule, active = well fitted curve in the direction sought with a large enough effect; inconclusive = small, poorly fitted or top-dose-only effect, or another doubt; inactive = no such curve, though single readings can be large; an effect the other way counts as inactive or inconclusive.

Test [1] deals with Zika virus NS2B-NS3 protease (linked construct). The experiment in a line: Primary screen NINDS Rhodamine qHTS for Zika virus inhibitors (AID 1347160). Also: potency is read from the fitted curve at half-maximal effect; nearly all actives have a fitted effect of over 55% in size. Summed up:
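Percent inhibition, normalized to uninhibited and enzyme-free controls, is fitted to a 4-parameter Hill equation. Fluorescence change comes from a 15-min cleavage of 1.5 microM bis-peptide Rhodamine110 substrate by 25 nM linked NS2B-NS3 at room temperature.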
For orientation: In qHTS, concentration-response curves come from the screen itself.

Test [2] can be described thus: HPAF-II Cancer Cell Toxicity qHTS against the NCATS CANVASS Library (AID 1347346). Also: series mostly up to about 38 µM; nearly all actives have a fitted effect of over 55% in size. Summed up: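 Luminescence from CellTiter-Glo, added after 72 h compound exposure and a 15 min room-temperature incubation, served as the viability readout. HPAF-II cells (1000/well) received an 11-point concentration series.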
Test [3] can be described thus: OV-SAHO Cancer Cell Toxicity qHTS against the NCATS CANVASS Library (AID 1347348). Also: series mostly up to about 38 µM; nearly all actives have a fitted effect of over 55% in size. An outline of the steps: (§1)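 1000 cells/well seeded and rested 4 h at 37 °C before pin transfer of compounds in an 11-pnt series. Exposure 72 h at 37 °C/5% CO2; viability by CellTiter-Glo luminescence after 15 min at room temperature.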
Test [4] in a line: Panc-1005 Cancer Cell Toxicity qHTS against the NCATS CANVASS Library (AID 1347349). Also: series mostly up to about 38 µM; nearly all actives have a fitted effect of over 60% in size. Summed up: as §1
A short description of test [5]: SW1088 Cancer Cell Toxicity qHTS against the NCATS CANVASS Library (AID 1347350). Also: nearly all actives have a fitted effect of over 75% in size. Summed up:
as §1

The nature of test [6]: U-118MG Cancer Cell Toxicity qHTS against the NCATS CANVASS Library (AID 1347351). Also: series mostly up to about 38 µM. An outline of the steps:
as §1

Test [7] is described as follows: COV-362 Cancer Cell Toxicity qHTS against the NCATS CANVASS Library (AID 1347352). Also: series mostly up to about 38 µM. Summed up: (§2)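 Luminescent ATP read-out (CellTiter-Glo, 15min at room temperature) measures survival after cells face an 11-point compound series for 72 hours at 37 degrees C/5% CO2.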
Test [8] can be described thus: A2780 Cisplatin Sensitive Ovarian Cancer Cell Toxicity qHTS against the NCATS CANVASS Library (AID 1347353). Also: series mostly up to about 46 µM; nearly all actives have a fitted effect of over 60% in size. Summed up:
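Luminescent ATP content (ATPLite, 10 min at room temperature) served as the read-out after cells had been exposed to compounds for 72 hours at 37 °C. Dosing followed an 11-point concentration series.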

Test [9] in a line: UWB1.289-WTBRCA1 Cancer Cell Toxicity qHTS against the NCATS CANVASS Library (AID 1347354). Summed up:
as §2

A short description of test [10]: HEK-293 Cancer Cell Toxicity qHTS against the NCATS CANVASS Library (AID 1347355). Also: series mostly up to about 46 µM; nearly all actives have a fitted effect of over 65% in size. Summed up: as §2
Test [11] is described as follows: HPAF-II 24hr Apoptosis Induction qHTS against the NCATS CANVASS Library (AID 1347356). Summed up:
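Luminescent caspase-3/7 signal (DEVD substrate, Caspase-Glo) served as read-out, taken 15 min after reagent addition to HPAF-II cells exposed 24 h to compounds.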

Test [12] is described as follows: HEK293 18hr Apoptosis Induction qHTS against the NCATS CANVASS Library (AID 1347357). Summed up: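 HEK293 cells (500 per well, DMEM with 10% FBS) were treated with natural products, incubated 18 hours at 37 degrees C, then caspase-3/7 activity was read by Caspase-Glo luminescence after 15 min at room temperature.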
Test [13] in a line: HPAF-II 12hr Apoptosis Induction qHTS against the NCATS CANVASS Library (AID 1347358). Summed up:
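500 HPAF-II cells/well; cmpds 11-pt; 12 hr, 37 degrees C/5% CO2; Caspase-Glo 3/7 added, 15 min RT dark; luminescence read. Doxorubicin titration as control.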

Test [14] is described as follows: HEK293 24hr Apoptosis Induction qHTS against the NCATS CANVASS Library (AID 1347359). Summed up:
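HEK293 cells, 500 per well, exposed to an 11-point compound series for 24 hours at 37 degrees C. Caspase 3/7 activity read by Caspase-Glo luminescence (DEVD substrate) after 15 min at room temperature.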

Test [15] in a line: HPAF-II 18hr Apoptosis Induction qHTS against the NCATS CANVASS Library (AID 1347360). Summed up:
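HPAF-II cells (500/well, DMEM + 10% FBS) were exposed to compounds for 18 hours at 37 degrees C. Caspase-3/7 activity was then read by Caspase-Glo 3/7 luminescence after 15 min at room temperature.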

A short description of test [16]: HEK293 12hr Apoptosis Induction qHTS against the NCATS CANVASS Library (AID 1347361). An outline of the steps: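 Read-out: Caspase-Glo 3/7 luminescence (DEVD substrate), 15 min RT. Preceded by 12 h compound exposure of HEK293, 500 cells/well, 11-pt qHTS titration; doxorubicin titration as control.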
The subject of test [17] is NAD(P)H diaphorase (Clostridium kluyveri). The experiment in a line: Diaphorse counterscreen qHTS: Assay Interference Panel against the NCATS CANVASS Library (AID 1347362). Summed up: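 Clostridium kluyveri diaphorase in PBS + 0.01% Tween-20 preincubated 15 min with compounds. Resazurin and NADH then added for 5 min at room temperature in the dark; resorufin fluorescence read (ex 525, em 598).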
(A counterscreen serves to expose hits that act by an unwanted route or on another target.)

Test [18] addresses Luciferin 4-monooxygenase (Photinus pyralis) (UniProt P08659). In words: Firefly luciferase counterscreen qHTS: Assay Interference Panel against the NCATS CANVASS Library (AID 1347363). Also: series mostly up to about 57 µM. Summed up: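 Purified P. pyralis luciferase (0.04 ug/mL, 4x reagent) added to Tris-acetate buffer with 0.013 mM D-luciferin, 0.013 mM ATP and 13.3 mM Mg-acetate; compounds preincubated 15 min, then luminescence read after 5 min, RT.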

The nature of test [19]: KB-8-5-11 Cancer Cell Toxicity qHTS against the NCATS CANVASS Library (AID 1347364). Also: nearly all actives have a fitted effect of over 75% in size. Summed up: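 Plate 500 KB-8-5-11 cells per well in DMEM + 10% FBS, add compounds by pin transfer, incubate 72 hr at 37C. Add CellTiter-Glo, wait 10 minutes at room temperature, read luminescence.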
Test [20] is described as follows: SDT Cancer Cell Toxicity qHTS against the NCATS CANVASS Library (AID 1347365).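 Also: SDT canine glioma cells 500 per well in 1536 well plates; series mostly up to about 46 µM; nearly all actives have a fitted effect of over 60% in size.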 Summed up: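 qHTS, SDT dog glioma line, 500 cells/well; cpds 11 pts; 72 hr, 37C, 5% CO2; CellTiterGlo ATP luminescence.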
The nature of test [21]: KB-3-1 Cancer Cell Toxicity qHTS against the NCATS CANVASS Library (AID 1347366). Also: nearly all actives have a fitted effect of over 75% in size. Summed up:
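KB-3-1 cells (500 cells/well) in DMEM + 10% FBS were treated with compounds for 72 hr at 37C, 5% CO2. Viability was read as CellTiter-Glo luminescence after 10 minutes at room temperature.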

The nature of test [22]: qHTS for ATAD5 Agonist screened against the NCATS CANVASS Library (AID 1347367).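 Also: luciferase reporter driven by ATAD5 which rises upon DNA damage.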 An outline of the steps:
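HEK293T cells stably carrying an ATAD5-controlled luciferase reporter (2000 cells/well) attached for 5 hr, then received compounds in an 11-point series for 16hr at 37C. Luminescence was read after a 30 min room-temperature reagent step.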

Chain of Luciferin 4-monooxygenase (Photinus pyralis) (P08659 whole entry, looked up): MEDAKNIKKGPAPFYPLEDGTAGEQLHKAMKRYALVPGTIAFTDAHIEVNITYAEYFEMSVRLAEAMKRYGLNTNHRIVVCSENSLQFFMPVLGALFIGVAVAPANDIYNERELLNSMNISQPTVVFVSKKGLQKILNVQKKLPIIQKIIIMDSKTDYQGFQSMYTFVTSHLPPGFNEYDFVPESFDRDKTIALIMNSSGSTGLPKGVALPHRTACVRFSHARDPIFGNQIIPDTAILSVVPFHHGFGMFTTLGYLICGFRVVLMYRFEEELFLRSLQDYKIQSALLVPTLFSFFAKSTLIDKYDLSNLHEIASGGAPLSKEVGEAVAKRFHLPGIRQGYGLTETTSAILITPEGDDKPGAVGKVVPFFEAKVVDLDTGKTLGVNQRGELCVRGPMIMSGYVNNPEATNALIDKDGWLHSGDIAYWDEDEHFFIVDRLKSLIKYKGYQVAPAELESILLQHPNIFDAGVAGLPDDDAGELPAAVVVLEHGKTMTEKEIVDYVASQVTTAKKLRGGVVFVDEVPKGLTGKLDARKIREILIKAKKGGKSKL

Regarding `C[C@@H]1O[C@@H](O[C@@H]2[C@@H](O)[C@H](O[C@@H]3[C@@H](O)[C@@H](O)C(O[C@H]4[C@H](OC(=O)[C@]56CCC(C)(C)C[C@H]5C5=CCC7[C@@]8(C)C[C@H](O)[C@H](O[C@@H]9C[C@H](CO)[C@@H](O)[C@H](O)[C@H]9O)[C@@](C)(CO)C8[C@H](O)C[C@@]7(C)[C@]5(C)CC6)OC[C@H](O)[C@@H]4O)O[C@H]3C)OC[C@H]2O)[C@H](O)[C@H](O)[C@H]1O` (some centres not stated), the Potency in test [1] was 24.3 µM (active). For the same molecule, the Potency entry in test [2], in test [3], in [4], in test [5], in test [6] and in [7] was “inactive” throughout. In addition, the Potency entry in test [8], in [9], in test [10], in [12], in [13] and in [14] was “inactive” each time. The Potency result in [15], in test [16], in test [17], in test [18], in test [19] and in test [20] was “inactive” each time. Also, the Potency result in test [21] and in test [22] was “inactive” throughout. Also, the result in test [11] was inactive.
